TrxR1 inh: rat TrxR1 inhibition. Potency, µM (doses to about 114 µM), hits mostly inhibitors. AID 588453. recombinant rTrxR1, NADPH fluorescence consumption, selenite substrate. O89049. actives 1% (n = 390,000); also: nearly all actives have a fitted effect of over 65% in size
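Rat TrxR1 (90 nM in the dispensed reagent) was pre-reduced with 400 uM NADPH for 5 min at room temperature, then incubated with compound for 15 min. After 400 uM selenite was added, NADPH fluorescence (Ex 340/Em 450 nm) was followed for 8 min.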
GCN5L2 inh: inhibitors of human GCN5L2 histone acetyltransferase | actives 0.21% (n = 390,000) | Q92830 | GCN5L2 HAT assay, ThioGlo1 CoA-SH fluorescence | Potency, µM (top dose mostly 58.9 µM), usual class: inhibitors
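Fluorescence readout, Ex340nm/Em540nm: ThioGlo1 (50uM final) reacts with free CoA thiol released as 20nM GCN5L2 acetylates H3(1-25) peptide (75uM) using acetyl-CoA (70uM). Compound and enzyme sat 15 min beforehand; 20 min room-temperature reaction.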
GLS inhibitor: glutaminase GLS (human) inhibition. O94925. GLS enzymatic activity, qHTS titration. Potency, µM (doses to about 45.5 µM), hits mostly inhibitors. actives 0.21% (n = 410,000)
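Assay buffer: 45 mM KH2PO4 pH 8.2, 0.02% Tween-20. hKGA acts on L-glutamine (1 mM solution added); product glutamate is reported by an oxidase/peroxidase Amplex Red coupling, with fluorescence taken at baseline and 30 min.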
TrxR1 substrate: is turned over as a substrate by rat TrxR1. O89049. purified TrxR1 substrate turnover, NADPH consumption readout. Potency, µM (highest dose often 114 µM). actives 0.01% (n = 390,000). AID 588456; also: nearly all actives have a fitted effect of over 50% in size
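Rat TrxR1, dispensed at 90 nM, was prereduced with 400 uM NADPH (final) for 5 min at ~22 deg C, then incubated with compound 15 min before 400 uM selenite. A first-read NADPH fluorescence drop versus no-compound background flagged substrates.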
VDR inhibitor: inhibitors of human vitamin D receptor. P11473. VDR-SRC2-3 peptide fluorescence polarization, 2 h. Potency, µM, actives largely listed as inhibitors. actives 0.93% (n = 400,000)
Target sequence (P11473 whole entry, looked up): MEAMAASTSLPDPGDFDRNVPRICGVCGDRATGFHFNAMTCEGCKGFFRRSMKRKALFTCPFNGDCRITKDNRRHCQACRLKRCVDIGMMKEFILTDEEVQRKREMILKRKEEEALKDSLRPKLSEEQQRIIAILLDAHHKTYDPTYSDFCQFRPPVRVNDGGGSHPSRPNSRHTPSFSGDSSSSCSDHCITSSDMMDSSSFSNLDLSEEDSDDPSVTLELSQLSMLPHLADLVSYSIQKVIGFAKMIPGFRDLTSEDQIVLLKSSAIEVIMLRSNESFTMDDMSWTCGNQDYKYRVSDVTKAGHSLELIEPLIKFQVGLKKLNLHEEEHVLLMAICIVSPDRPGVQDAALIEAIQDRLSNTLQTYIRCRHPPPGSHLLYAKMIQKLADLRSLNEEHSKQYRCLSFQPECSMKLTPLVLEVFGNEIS
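Fluorescence polarization assay measuring small-molecule disruption of VDR binding to the coregulator peptide SRC2-3. Compounds were pin-transferred (23 nl) into the reagent mix and incubated 2 h at room temperature before reading.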
Sfp PPTase inh: inhibitors of Bacillus subtilis Sfp phosphopantetheinyl transferase; Q9F4F7; Biochemical Sfp PPTase activity, qHTS; Potency, µM, actives largely listed as inhibitors; actives 3.5% (n = 310,000); AID 1490;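 also: the enzyme is Sfp with the accession as filed and its product quenches rhodamine fluorescence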
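Fluorescence-quenching assay: 15 nM Sfp-PPTase preincubated 15 min at room temperature with compound, then 5 uM rhodamine-CoA and 12.5 uM BHQ-2-labelled YbbR peptide added. Fluorescence (ex 525/em 598 nm) read at start and after 30 min; difference gives rate.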
Large screens that a line does not name were inactive. Rows were chosen to be rich in hits. Some 3.8% of all compounds tested hit in one or more screens of this group. Calls follow the shape of the dose curve; as a rule, active = well fitted curve in the direction sought with a large enough effect; inconclusive = small, poorly fitted or top-dose-only effect, or another doubt; inactive = no such curve, though single readings can be large; an effect the other way counts as inactive or inconclusive.

Cc1ccc(/C=N/NS(=O)(=O)c2ccccc2)o1	none
CCn1c(-c2csc3c2CCC(C)C3)n[nH]c1=S (stereo not drawn)	none
Cc1ccsc1/C=N/N=C/c1sccc1C	none
CCCn1nnc(NC(=S)NC(=O)CC)n1	Sfp PPTase inh 40µM
COc1ccc(C2(CNC(=O)C(=O)Nc3ccccc3C)CCCC2)cc1OC	none (no result: Sfp PPTase inh)
S=c1nc(-c2ccccc2)[nH]n1-c1ccccc1	GCN5L2 inh 12.6µM, GLS inhibitor inconclusive, Sfp PPTase inh 39.8µM
Cc1ccc(/C=C/C(=O)N2CCN(S(=O)(=O)/C=C/c3ccccc3)CC2)o1	Sfp PPTase inh 7.94µM
Cc1ccc(C)c(S(=O)(=O)c2c(N)n(/N=C/c3ccco3)c3nc4ccccc4nc23)c1	Sfp PPTase inh 50.1µM
O=c1cc(CN2CCN(Cc3ccccc3)CC2)c2cc(O)ccc2o1	none
CCOc1ncccc1C(=O)Nc1cc(C(F)(F)F)ccc1N1CCOCC1	none (no result: Sfp PPTase inh)
CCCNC(=O)CCc1cc(C(C)(C)C)c(O)c(C(C)(C)C)c1	none
Cc1cccc(C)c1-n1ncc(C(=O)NC2CCCC2)c1C1CCN(C(=O)OC(C)(C)C)CC1	none (no result: Sfp PPTase inh)
O=c1[nH]c2ccccc2nc1/C=C(\O)c1cccs1	none
O=C(Oc1ccccc1C(=O)Nc1ccccc1)c1ccc(Br)c([N+](=O)[O-])c1	VDR inhibitor 50.1µM
S=c1[nH]nc(-c2ccccc2)n1/N=C/c1cccs1	TrxR1 inh inconclusive
CN(C(=O)COC(=O)c1ccc(Br)c([N+](=O)[O-])c1)c1c(N)n(Cc2ccccc2)c(=O)[nH]c1=O	TrxR1 inh 39.8µM (no result: Sfp PPTase inh)
COC(=O)c1cnn(-c2ccc(F)cc2F)c1/C=N/NC(N)=S	VDR inhibitor inconclusive
COc1cc(/C=N/N2C(=O)CSC2=S)ccc1O	TrxR1 inh 32µM
O=C(COC(=O)c1ccc(O)cc1)NC(=O)NCc1ccccc1	none (no result: Sfp PPTase inh)
CCC1(C)N([O-])C(C)=C(c2ccccc2)[N+]1=O (stereo not drawn)	none
N#CCCN(Cc1cccnc1)C(=S)NCc1ccco1	Sfp PPTase inh 25.1µM
CC(=O)Oc1ccc(N(C(C)=O)S(=O)(=O)c2ccc(C)cc2C)c2ccccc12	none
Cc1c(CCCl)c(Cl)n2c(nc3ccccc32)c1C#N	TrxR1 inh 2.24µM, VDR inhibitor inconclusive (no result: GCN5L2 inh, Sfp PPTase inh)
Cc1cc(C)c(C#N)c(Cl)n1	none
COc1ccc(/C=C\C(=O)NCc2ccc3c(c2)cc(C)n3C)cc1OC	none
COc1ccc(OC)c(C2=NOC(C(=O)NCc3ccco3)C2)c1 (stereo not drawn)	TrxR1 inh 28µM
Nc1nc(=S)n(-c2ccccc2)[nH]1	GCN5L2 inh inconclusive, Sfp PPTase inh 28.2µM
C=CCSc1nnc2c(n1)[nH]c1c(C)cccc12	none
CC(=O)N(C)c1ccc(NC(=O)Cc2cccs2)cc1	none
Cn1c(=O)n(CC(=O)O)c(=O)c2c1nc1n2CCS1	none
O=C(NC(=S)Nc1ccccn1)c1ccco1	Sfp PPTase inh 56µM
CCc1ccc2[nH]c(=O)c(CN(Cc3ccc(OC)cc3)Cc3nnnn3CCOC)cc2c1	Sfp PPTase inh 13µM
C=CCC1NS(=O)(=O)OCC1NC(=O)OCC(Cl)(Cl)Cl (stereo not drawn)	none
Cc1cc(Cl)ccc1OCC(O)CN1C(C)CCCC1C (stereo not drawn)	none (no result: TrxR1 inh, GLS inhibitor, TrxR1 substrate, VDR inhibitor)
O=c1sc(/C=N/Nc2ccccc2)c(Cl)n1Cc1ccccc1	TrxR1 inh 12.6µM, Sfp PPTase inh 50.1µM
Cc1ccc(C)c2[nH]c(=O)c(CN(Cc3nnnn3C3CCCCC3)CC3CCCO3)cc12 (stereo not drawn)	TrxR1 inh inconclusive, Sfp PPTase inh 79µM

Bioassay records: PubChem, National Center for Advancing Translational Sciences (NCATS)
